PubChem BioAssay AID1159580 (chemical genetic matrix, 2015)
Where “and” joins values, the source holds several entries; their conditions need not be identical. Identical values can stand only once. Among all 5,500 compounds or so, about 2,000 (36%) were called active. Roughly 18% stayed inconclusive and do not appear here. Rule as the data show it: active = normalized growth mostly below about 0.91 (no sharp cut-off); inconclusive = no clear call, values can overlap the other calls; inactive = mostly above about 0.92. This is one part of the list.

Experiment: chemical genetic growth profiling, strain panel (AID 1159580);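 also: tested at 20 µM; growth read once vehicle control cultures reached saturation at 30 °C; 1 = growth at the plate median or of vehicle wells; lower values mean less growth of the strain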
Details: growth OD

Measured: normalized growth

CN(C)CCOC(=O)COc1ccc(Cl)cc1
inactive: S. cerevisiae deletion strains, locus YKL009W, strain mrt4, active compounds read low 1.04 | S. cerevisiae deletion strains, locus YKL068W, active compounds read low 1 | S. cerevisiae deletion strains, locus YKL085W, strain MDH1 (second series), active compounds read low 1.01 | S. cerevisiae deletion strains, locus YKL085W, strain MDH1, active compounds read low 1.01 | S. cerevisiae deletion strains, locus YKL160W, strain elf1, active compounds read low 0.972 | S. cerevisiae deletion strains, locus YKL190W, strain CNB1, active compounds read low 1.01 | S. cerevisiae deletion strains, locus YKR026C, strain gcn3, active compounds read low 0.948 | S. cerevisiae deletion strains, locus YKR091W, strain srl3, active compounds read low 0.969 | S. cerevisiae deletion strains, locus YLL001W, strain dnm1, active compounds read low 0.959 | S. cerevisiae deletion strains, locus YLL026W, active compounds read low 0.969 | S. cerevisiae deletion strains, locus YLL041C, strain sdh2, active compounds read low 0.961 | S. cerevisiae deletion strains, locus YLR027C, strain aat2, active compounds read low 0.972 | S. cerevisiae deletion strains, locus YLR058C, strain SHM2, active compounds read low 1.02 | S. cerevisiae deletion strains, locus YLR102C, strain apc9, active compounds read low 1.02 | S. cerevisiae deletion strains, locus YLR113W, strain HOG1, active compounds read low 0.971 | S. cerevisiae deletion strains, locus YLR221C, strain rsa3, active compounds read low 0.987 | S. cerevisiae deletion strains, locus YLR258W, strain gsy2, active compounds read low 0.965 | S. cerevisiae deletion strains, locus YLR262C, strain YPT6 (second series), active compounds read low 1.08 | S. cerevisiae deletion strains, locus YLR320W, strain mms22, active compounds read low 1.01 | S. cerevisiae deletion strains, locus YLR330W, strain CHS5, active compounds read low 1.02 | S. cerevisiae deletion strains, locus YLR342W, strain FKS1 (second series), active compounds read low 0.953 | S. cerevisiae deletion strains, locus YLR342W, strain FKS1, active compounds read low 0.97 | S. cerevisiae deletion strains, locus YLR357W, strain rsc2, active compounds read low 1.01 | S. cerevisiae deletion strains, locus YLR370C, strain arc18, active compounds read low 0.962 | S. cerevisiae deletion strains, locus YLR371W, strain rom2, active compounds read low 1.02 | S. cerevisiae deletion strains, locus YLR384C, strain iki3, active compounds read low 0.983 | S. cerevisiae deletion strains, locus YML016C, strain PPZ1, active compounds read low 1.02 | S. cerevisiae deletion strains, locus YML032C, strain rad52, active compounds read low 1.07 | S. cerevisiae deletion strains, locus YML120C, strain ndi1, active compounds read low 0.966 | S. cerevisiae deletion strains, locus YML124C, strain tub3, active compounds read low 1.04 | S. cerevisiae deletion strains, locus YMR058W, strain fet3, active compounds read low 0.976 | S. cerevisiae deletion strains, locus YMR078C, strain ctf18, active compounds read low 1.05 | S. cerevisiae deletion strains, locus YMR125W, strain sto1, active compounds read low 0.965 | S. cerevisiae deletion strains, locus YMR129W, active compounds read low 0.973 | S. cerevisiae deletion strains, locus YMR205C, strain PFK2, active compounds read low 0.986 | S. cerevisiae deletion strains, locus YMR223W, strain ubp8, active compounds read low 1.04 | S. cerevisiae deletion strains, locus YMR231W, strain pep5, active compounds read low 0.976 | S. cerevisiae deletion strains, locus YMR263W, strain SAP30, active compounds read low 1.05 | S. cerevisiae deletion strains, locus YMR307W, strain GAS1, active compounds read low 0.963 | S. cerevisiae deletion strains, locus YNL067W, strain RPL9B, active compounds read low 1.06 | S. cerevisiae deletion strains, locus YNL071W, strain lat1, active compounds read low 0.988 | S. cerevisiae deletion strains, locus YNL128W, strain TEP1, active compounds read low 1.03 | S. cerevisiae deletion strains, locus YNL153C, strain GIM3, active compounds read low 1.03 and 0.882 | S. cerevisiae deletion strains, locus YNL175C, strain NOP13, active compounds read low 0.949 | S. cerevisiae deletion strains, locus YNL183C, strain NPR1, active compounds read low 0.962 | S. cerevisiae deletion strains, locus YNL197C, strain WHI3, active compounds read low 0.954 | S. cerevisiae deletion strains, locus YNL209W, strain ssb2, active compounds read low 0.974 | S. cerevisiae deletion strains, locus YNL224C, strain SQS1, active compounds read low 1.01 | S. cerevisiae deletion strains, locus YNL233W, strain BNI4, active compounds read low 1.07 | S. cerevisiae deletion strains, locus YNL248C, strain rpa49, active compounds read low 0.996 | S. cerevisiae deletion strains, locus YNL250W, strain rad50, active compounds read low 1.01 | S. cerevisiae deletion strains, locus YNL271C, strain bni1, active compounds read low 1.04 | S. cerevisiae deletion strains, locus YNL298W, strain CLA4, active compounds read low 1.02 | S. cerevisiae deletion strains, locus YNL307C, strain MCK1, active compounds read low 1.05 | S. cerevisiae deletion strains, locus YNL322C, strain KRE1 (second series), active compounds read low 0.977 | S. cerevisiae deletion strains, locus YNL322C, strain KRE1, active compounds read low 1.02 | S. cerevisiae deletion strains, locus YNR049C, strain mso1, active compounds read low 0.955 | S. cerevisiae deletion strains, locus YNR052C, strain pop2, active compounds read low 1.07 | S. cerevisiae deletion strains, locus YOL006C, strain TOP1, active compounds read low 1.01 | S. cerevisiae deletion strains, locus YOL012C, strain htz1 1.88 | S. cerevisiae deletion strains, locus YOL147C, strain pex11, active compounds read low 1.03 | S. cerevisiae deletion strains, locus YOR001W, strain rrp6, active compounds read low 0.947 | S. cerevisiae deletion strains, locus YOR061W, strain CKA2, active compounds read low 1.03 | S. cerevisiae deletion strains, locus YOR069W, strain VPS5, active compounds read low 1 | S. cerevisiae deletion strains, locus YOR070C, strain gyp1, active compounds read low 0.984 | S. cerevisiae deletion strains, locus YOR080W, strain dia2, active compounds read low 0.952 | S. cerevisiae deletion strains, locus YOR083W, strain WHI5 (second series), active compounds read low 0.994 | S. cerevisiae deletion strains, locus YOR083W, strain WHI5, active compounds read low 0.979 | S. cerevisiae deletion strains, locus YOR106W, strain vam3, active compounds read low 1 | S. cerevisiae deletion strains, locus YOR136W, strain idh2, active compounds read low 1.03 | S. cerevisiae deletion strains, locus YOR144C, strain elg1, active compounds read low 1.02 | S. cerevisiae deletion strains, locus YOR231W, strain MKK1, active compounds read low 1.05 | S. cerevisiae deletion strains, locus YOR265W, strain rbl2, active compounds read low 0.964 | S. cerevisiae deletion strains, locus YOR270C, strain vph1, active compounds read low 0.884 | S. cerevisiae deletion strains, locus YOR290C, strain snf2, active compounds read low 0.962 | S. cerevisiae deletion strains, locus YOR316C, strain cot1, active compounds read low 1.02 | S. cerevisiae deletion strains, locus YPL051W, strain arl3, active compounds read low 0.986 | S. cerevisiae deletion strains, locus YPL055C, strain LGE1, active compounds read low 1.06 and 1.03 | S. cerevisiae deletion strains, locus YPL078C, strain atp4, active compounds read low 0.973 | S. cerevisiae deletion strains, locus YPL106C, strain sse1, active compounds read low 0.878 | S. cerevisiae deletion strains, locus YPL240C, strain hsp82, active compounds read low 0.957 | S. cerevisiae deletion strains, locus YPL241C, strain CIN2, active compounds read low 1.01 | S. cerevisiae deletion strains, locus YPL256C, strain CLN2, active compounds read low 1.1 | S. cerevisiae deletion strains, locus YPR119W, strain clb2, active compounds read low 1.03 | S. cerevisiae deletion strains, locus YPR141C, strain kar3, active compounds read low 1.02 | S. cerevisiae deletion strains, locus YPR163C, strain tif3, active compounds read low 1.06 | S. cerevisiae deletion strains, locus YPR167C, strain met16, active compounds read low 1.05 | S. cerevisiae deletion strains, strain wtn01, active compounds read low 1.04 | S. cerevisiae strains, strain wild type, active compounds read low 1.03
active: S. cerevisiae deletion strains, locus YKR001C, strain vps1, active compounds read low 1.14 [resistant] | S. cerevisiae deletion strains, locus YLR039C, strain RIC1, active compounds read low 1.61 [resistant] | S. cerevisiae deletion strains, locus YLR262C, strain YPT6, active compounds read low 1.85 [resistant] | S. cerevisiae deletion strains, locus YLR268W, strain sec22, active compounds read low 1.15 [resistant] | S. cerevisiae deletion strains, locus YLR418C, strain cdc73, active compounds read low 1.21 [resistant] | S. cerevisiae deletion strains, locus YOR184W, strain ser1, active compounds read low 1.15 [resistant]
